# rTrxR1 inhibitor – rat TrxR1 inhibition; recombinant rTrxR1, NADPH fluorescence consumption, selenite substrate; O89049; 390,000 tested, 1% active; Potency, µM (titrated, usually from 114 µM), inactives show at the highest dose activity change, negative = inhibition, usual class: inhibitors; note: potency is the fitted concentration of half-maximal effect; % is set by controls: 0 for no effect and ±100 for the full control effect; nearly all actives have a fitted effect of over 65% in size
# Target sequence (O89049 whole entry, looked up): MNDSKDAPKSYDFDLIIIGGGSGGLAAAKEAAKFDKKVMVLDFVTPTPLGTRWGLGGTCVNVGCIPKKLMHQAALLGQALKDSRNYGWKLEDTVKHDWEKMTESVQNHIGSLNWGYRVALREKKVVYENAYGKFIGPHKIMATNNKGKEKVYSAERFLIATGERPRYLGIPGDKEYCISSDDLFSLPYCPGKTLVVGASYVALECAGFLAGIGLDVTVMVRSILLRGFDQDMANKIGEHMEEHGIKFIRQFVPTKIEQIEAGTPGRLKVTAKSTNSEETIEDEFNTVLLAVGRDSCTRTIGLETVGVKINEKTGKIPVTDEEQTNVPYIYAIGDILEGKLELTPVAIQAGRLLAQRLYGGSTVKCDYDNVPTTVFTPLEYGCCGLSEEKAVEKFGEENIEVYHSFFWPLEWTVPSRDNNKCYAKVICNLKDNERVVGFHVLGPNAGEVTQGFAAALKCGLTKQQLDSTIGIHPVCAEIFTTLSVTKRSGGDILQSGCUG
#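 Rat TrxR1 (90 nM in the dispensed reagent) was pre-reduced with 400 uM NADPH for 5 min at room temperature, then incubated with compound for 15 min. After 400 uM selenite was added, NADPH fluorescence (Ex 340/Em 450 nm) was followed for 8 min.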
# AT treatment – potential ataxia-telangiectasia treatment | 320,000 tested, 0.19% active | AID 485349 | Potency, µM (titrated, usually from 57.5 µM), without a hit: at the highest dose activation, most hits filed as activators | F2112 A-T fibroblasts, KAP-1 phosphorylation AlphaLISA; neocarzinostatin DNA damage 30 min before lysis; note: potency is the fitted concentration of half-maximal effect; % of control where 0% means no effect; nearly all actives have a fitted effect of over 45% in size
#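 hTERT-immortalized A-T patient fibroblasts (F2112), 500 cells/well in OPTI-MEM, 1% FBS, got compounds for 60 min, then NCS for 30 min at 37C. Lysates were then assayed for phospho-KAP-1 by AlphaLISA (anti-pKAP1 donor, anti-KAP1 acceptor beads), 6 hr at 25C.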
# Pin1 inh – human Pin1 inhibition. Q13526. Pin1 FP peptide displacement, HiFluor488, 10 min. Potency, µM (top dose mostly 115 µM), for the others: top-dose activity, negative = inhibition, most hits filed as inhibitors. 390,000 tested, 0.009% active. AID 504891; active = well fitted inhibition curve with a large enough effect in the polarisation, with a control signal flat, not every such curve was filed as active; inconclusive = small, poorly fitted or top-dose-only effect, or effect the other way, or a change in a side signal; inactive = no such curve, though single readings can be large or run the other way; the % refers to the polarisation; note: potency is the fitted concentration of half-maximal effect; % is set by controls: 0 for no effect and ±100 for the full control effect
# Target sequence (Q13526 whole entry, looked up): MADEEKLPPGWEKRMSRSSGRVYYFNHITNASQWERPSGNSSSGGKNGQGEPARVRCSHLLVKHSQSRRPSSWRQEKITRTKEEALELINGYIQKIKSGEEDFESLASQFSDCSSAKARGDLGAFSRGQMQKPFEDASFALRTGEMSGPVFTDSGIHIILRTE
# Akt phos inh – inhibitors of Akt phosphorylation; Neuro2A IGF-stimulated pAkt S473 HTRF, 20 min; stronger effect = lower value; activity change, % for hits at 50 µM; 360,000 tested, 0.32% active; AID 651550; in the data active = activity change below about -80%; inconclusive = mostly about -51% to -80%; note: % is set by controls: 0 for no effect and ±100 for the full control effect
#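 Neuro2A cells in DMEM with 0.5% FBS, overnight at 37 deg C, given compound at single 50 µM final, then IGF (6 nM final) for 20 min at 37 deg C. Lysed; phospho-Akt Ser473 by HTRF after 24 h, 665/615 ratio.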
# TrxR1 substrate – rat thioredoxin reductase 1 substrate activity | O89049 | purified TrxR1 substrate turnover, NADPH consumption readout | Potency, µM (highest dose often 114 µM), for inactives: at the highest dose activity change, negative = substrate turnover | 390,000 tested, 0.01% active | AID 588456; note: potency is the fitted concentration of half-maximal effect; % is set by controls: 0 for no effect and ±100 for the full control effect; nearly all actives have a fitted effect of over 50% in size
#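 Rat TrxR1, dispensed at 90 nM, was prereduced with 400 uM NADPH (final) for 5 min at ~22 deg C, then incubated with compound 15 min before 400 uM selenite. A first-read NADPH fluorescence drop versus no-compound background flagged substrates.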
# N370S GC mod – inhibits or activates N370S mutant glucocerebrosidase. P04062. N370S GC spleen homogenate, 4MU-glucoside fluorescence. Potency, µM (top dose mostly 59.4 µM), for the others: at the top dose activity change, negative = inhibition, usual class: inhibitors. 330,000 tested, 0.092% active. AID 2101;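 note: potency is the fitted concentration of half-maximal effect; 0% = full enzyme activity and -100% = no enzyme basal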
# An asterisk follows results filed as active; i = inactive; ? = inconclusive; . = not tested or not shown; [ ] = remark or other dose. Compounds with a hit are over-represented: about 1.4% of the library has one in this group of screens. Unless noted, calls come from the whole dose curve; as a rule, active = well fitted curve in the direction sought with a large enough effect; inconclusive = small, poorly fitted or top-dose-only effect, or another doubt; inactive = no such curve, though single readings can be large; an effect the other way counts as inactive or inconclusive.
SMILES,rTrxR1 inhibitor,AT treatment,Pin1 inh,Akt phos inh,TrxR1 substrate,N370S GC mod
COc1ccccc1NC(=O)Cc1csc(NC(=S)Nc2ccccc2)n1,?,1.1%,2.8%,i,-1.4%,?
Cc1cc(C(=O)CN2C(=O)C(=O)N(Cc3ccccc3)C2=O)c(C)n1Cc1ccccc1,-8.0%,2.0%,19.5%,i,-11.0%,.
O=C(O)Cc1sc(Nc2ccccc2)nc1-c1ccccc1,4.6%,.,0.1%,.,-3.3%,.
Cc1ccc(S(=O)(=O)c2nc(-c3ccccc3)oc2N2CCCC2)cc1,6.31µM*,7.4%,0.0%,i,9.4%,.
CCCCCCc1cc2cc(S(=O)(=O)c3ccc(C)cc3)c(=O)oc2cc1O,66.6%,28.2µM*,2.4%,i,76.1%,?
Cc1nc2c(ccc3nc(NC(=O)c4ccc5c(c4)OCCO5)sc32)s1,34.8%,-1.3%,?,i,17.6%,13.4%
O=[N+]([O-])C(/C=C(/Cl)[N+](=O)[O-])=C(N1CCCCC1)N1CCCCC1,7.94µM*,-6.3%,40.7%,i,-9.6%[57.1 µM],2.6%
Cc1cccc2cc(/C=C3\N=C(c4ccccc4)OC3=O)c(N3CCOCC3)nc12,5.4%,-3.2%,75.7µM*,?,0.9%,1.0%
Cc1cc(C)n(C(=O)CNc2cccc(Cl)c2C)n1,6.0%,4.5%,-1.7%,i,-1.1%,-7.6%
COc1ccc(-c2nc(S(=O)(=O)c3ccccc3)c(N3CCOCC3)o2)cc1,39.8µM*,6.9%,-0.3%,i,-3.0%,9.0%
Cc1ccc2nc3cc([N+](=O)[O-])cc([N+](=O)[O-])c3cc2c1,50.1µM*,-0.1%,.,i,-3.7%,-5.0%
OC(C1=C/C(=C\c2ccncc2)c2ccccc21)c1ccncc1 (stereo not given),-9.2%,.,.,.,-5.9%,.
COc1cc(F)c(S(=O)(=O)N2CCN(S(=O)(=O)c3ccco3)CC2)c(F)c1,.,.,53.3%,.,.,.
C1=Cc2ccccc2/C1=C\c1ccc2c(c1)OCO2,-13.1%,.,.,.,-3.4%,.
CCOC(=O)c1c(C)oc2c1c(C(c1cccnc1)N1CCN(C)CC1)c(O)c1ccccc12 (stereo not given),.,13.5%,.,.,.,-7.0%
COc1ccc(-c2oc3ncn4nc(COc5ccc(Cl)cc5)nc4c3c2-c2ccc(OC)cc2)cc1,5.4%,.,10.8%,.,10.2%,.
CCOC(=O)CCCC(=O)N1CCN(/[N+]([O-])=N/Oc2ccc([N+](=O)[O-])cc2[N+](=O)[O-])CC1,15.8µM*,.,.,.,-6.2%,.
COc1ccc(C2c3c(ncn(CCCc4ccccc4)c3=N)Oc3ccc4ccccc4c32)cc1OC (stereo not given),.,.,21.2%,.,.,.
CCOc1ccc(NC(=O)C2CC(=O)NC(=Nc3ccc(Cl)c(Cl)c3)S2)cc1 (stereo not given),26.1%,.,14.3%,.,4.3%,.
CCCCC1(Br)C(=O)N(c2ccccc2)N(c2ccccc2)C1=O,28.2µM*,-0.9%,-1.0%,i,-3.4%,.
Cc1cc(=O)oc2cc(OC(=O)c3ccco3)ccc12,70.8µM*,5.7%[11.5 µM],-1.5%,i,54.5%,12.0%
COc1cccc(NC(=O)CSc2nnc(-c3cccs3)n2C)c1,-3.1%,8.0%,3.5%,-107.2%*,-4.4%,-0.6%
Cn1c(=NC(=O)CCl)sc2ccccc21,35.5µM*,0.8%,-0.5%,i,-3.8%,4.5%
Oc1ccc2c(c1)OCO2,.,.,.,.,.,-10.0%
Cc1ccc(-c2nc3cnccn3c2Nc2c(C)cccc2C)o1,14.1µM*,15.8µM*,-19.9%,i,11.4%,11.0%
SMILES,rTrxR1 inhibitor,AT treatment,Pin1 inh,Akt phos inh,TrxR1 substrate,N370S GC mod
O=C(C1=C(O)C(=O)N(CCN2CCOCC2)C1c1ccccn1)c1cccs1 (stereo not given),22.4µM*,-1.5%,0.3%,i,1.3%,-4.4%
COc1ccc(OC)c2c(/C=C/c3c(C)[nH]c4ccccc34)ccnc12,4.4%,.,.,.,-0.1%,.
Cc1cccc(CNC(=O)C2CCN(c3nc4ccc(Cl)cc4[nH]3)CC2)c1,26.2%[57.1 µM],.,-4.2%,.,2.4%[57.1 µM],.
C(=N\Nc1ccccn1)/c1c[nH]c2ccccc12,-4.9%,5.01µM*,4.2%,i,-9.2%,-9.2%
CCC1CN(C(=O)N2CCC(C(=O)NCc3ccc(OC)cc3OC)CC2)c2cc(C)ccc2O1 (stereo not given),19.4%,.,16.8%,.,-5.6%,.
Cc1ccc(O)c(C(=O)/C=C/c2ccc3c(c2)OCCCO3)c1,-7.7%,15.8µM*,-2.4%,i,-3.5%,16.3%
C(=C\n1nnc2ccccc21)/c1ccc[nH]1,12.6µM*,11.0%,-15.6%,i,1.8%,0.6%
O=C(O)CCc1ccc(-c2ccc(Br)cc2)o1,22.4µM*,4.7%,-14.8%,i,4.2%,-28.3%
O=C1CCc2cc(Cl)c(S(=O)(=O)Nc3ccc(Cl)c(Cl)c3)cc2N1,.,.,7.0%,.,.,.
COc1cc(NS(=O)(=O)c2ccc(NC(=O)COc3ccccc3Cl)cc2)nc(OC)n1,4.7%,.,-1.7%,-125.0%*,-1.2%,-6.7%
CC(=O)Nc1sc2c(c1C(c1cccs1)N1CCOCC1)CCCC2 (stereo not given),?,8.0%,-3.1%,-109.6%*,-2.4%,3.9%
CN1/C(=C/C(=O)c2nc(S(C)(=O)=O)ncc2Cl)C(C)(C)c2ccccc21,50.1µM*,-7.2%,36.1%,i,-9.1%,-4.1%
C=CCc1c(C)nc(-c2ccccc2)nc1N/N=C(\C)c1ccc(N)cc1,-18.6%,0.8%,5.0%,i,-11.9%,12.6µM*
COC(=O)N1C(=O)[C@](Cc2ccccc2)(c2ccccc2)N1C(=O)OC,3.98µM*,39.8µM*,-0.3%,i,-4.1%,-14.5%
O=C(CSc1nnc(-c2ccc(Cl)cc2)n1Cc1ccco1)c1cccs1,35.5µM*,11.8%,55.3%,i,-6.0%,20.3%
COc1ccc(C(=O)NC(=S)Nc2ccc(S(=O)(=O)Nc3cc(OC)ncn3)cc2)cc1,44.7µM*,4.4%,5.0%,i,-9.1%,-0.4%
COc1ccc(NC(=S)Nc2nc(CC(=O)Nc3ccccc3OC)cs2)cc1,1µM*,-1.2%,1.4%,i,0.3%,?
Cc1ccccc1C(=O)N/N=C/c1ccc([N+](=O)[O-])s1,?,4.4%,0.9%,i,-11.9%,1.9%
O=c1[nH]nc(-c2ccc([N+](=O)[O-])o2)c(=O)[nH]1,12.6µM*,.,-7.8%,i,-5.2%,.
CCOc1cc(C(=S)N2CCN(C)CC2)ccc1OCC(=O)N1CCOCC1,5.5%[57.1 µM],0.2%,0.9%,-112.2%*,7.1%[57.1 µM],-16.1%
CC(OC(=O)CN(C)S(=O)(=O)c1ccc(Cl)cc1)C(=O)Nc1ncc(Cl)cc1Cl (stereo not given),6.7%,-4.5%,-3.4%,i,-2.2%,0.7%

# Assay outcomes from PubChem.
